# Laboratory results from ChEMBL document CHEMBL1961873, “Compounds: GSK PKIS; Assays: Nanosyn kinase panel” (2012).
# Legend:
# [1] = biological target: Serine/threonine-protein kinase MARK2 (Homo sapiens) (UniProt Q7KZI7); details: at 1 µM
# [2] = biological target: PAS domain-containing serine/threonine-protein kinase (Homo sapiens) (UniProt Q96RG2); details: at 0.1 µM
# [3] = biological target: PAS domain-containing serine/threonine-protein kinase (Homo sapiens) (UniProt Q96RG2); details: at 1 µM
# [4] = biological target: Phosphorylase b kinase gamma catalytic chain, skeletal muscle/heart isoform (Homo sapiens) (UniProt Q16816); details: at 0.1 µM
# [5] = biological target: Phosphorylase b kinase gamma catalytic chain, skeletal muscle/heart isoform (Homo sapiens) (UniProt Q16816); details: at 1 µM
# [6] = biological target: T1, Phosphorylase b kinase gamma catalytic chain, liver/testis isoform (Homo sapiens) (UniProt P15735); details: at 0.1 µM
# T1 sequence (whole entry): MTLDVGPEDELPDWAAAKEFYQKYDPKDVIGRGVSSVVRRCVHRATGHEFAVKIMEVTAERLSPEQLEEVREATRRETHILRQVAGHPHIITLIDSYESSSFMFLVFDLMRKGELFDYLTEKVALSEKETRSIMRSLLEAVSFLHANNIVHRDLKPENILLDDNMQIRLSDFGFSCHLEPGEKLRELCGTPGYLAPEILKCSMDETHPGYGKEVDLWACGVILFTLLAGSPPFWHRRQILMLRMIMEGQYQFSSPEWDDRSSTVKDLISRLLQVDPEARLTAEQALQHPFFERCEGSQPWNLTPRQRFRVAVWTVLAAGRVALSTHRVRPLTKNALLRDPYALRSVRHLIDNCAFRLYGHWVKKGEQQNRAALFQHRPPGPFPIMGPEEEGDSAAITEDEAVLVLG
# [7] = biological target: T1, Phosphorylase b kinase gamma catalytic chain, liver/testis isoform (Homo sapiens); details: at 1 µM
# [8] = biological target: Serine/threonine-protein kinase pim-1 (Homo sapiens) (UniProt P11309); details: at 0.1 µM
# Serine/threonine-protein kinase pim-1 (Homo sapiens), sequence (P11309 whole entry, looked up): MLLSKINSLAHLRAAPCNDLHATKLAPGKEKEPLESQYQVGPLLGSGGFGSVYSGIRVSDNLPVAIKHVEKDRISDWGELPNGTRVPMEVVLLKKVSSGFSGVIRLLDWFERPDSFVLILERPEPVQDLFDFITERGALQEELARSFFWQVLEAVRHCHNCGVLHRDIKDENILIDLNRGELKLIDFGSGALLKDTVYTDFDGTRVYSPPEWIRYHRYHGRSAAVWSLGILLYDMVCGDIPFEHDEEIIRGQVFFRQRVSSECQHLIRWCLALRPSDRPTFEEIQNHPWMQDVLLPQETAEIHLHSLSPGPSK
# [9] = biological target: Serine/threonine-protein kinase pim-1 (Homo sapiens) (UniProt P11309); details: at 1 µM
# [10] = biological target: Serine/threonine-protein kinase pim-2 (Homo sapiens) (UniProt Q9P1W9); details: at 0.1 µM
# Serine/threonine-protein kinase pim-2 (Homo sapiens), sequence (Q9P1W9 whole entry, looked up): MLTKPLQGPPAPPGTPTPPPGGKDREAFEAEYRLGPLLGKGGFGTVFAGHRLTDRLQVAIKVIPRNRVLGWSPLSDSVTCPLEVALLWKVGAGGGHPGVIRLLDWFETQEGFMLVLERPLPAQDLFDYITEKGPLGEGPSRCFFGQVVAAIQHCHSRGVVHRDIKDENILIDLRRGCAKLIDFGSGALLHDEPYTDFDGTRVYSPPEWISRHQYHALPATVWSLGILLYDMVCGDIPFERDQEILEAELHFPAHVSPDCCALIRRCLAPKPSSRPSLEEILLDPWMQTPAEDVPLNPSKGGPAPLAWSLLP
# [11] = biological target: Serine/threonine-protein kinase pim-2 (Homo sapiens) (UniProt Q9P1W9); details: at 1 µM
# [12] = biological target: Serine/threonine-protein kinase pim-3 (Homo sapiens) (UniProt Q86V86); details: at 0.1 µM
# [13] = biological target: Serine/threonine-protein kinase pim-3 (Homo sapiens) (UniProt Q86V86); details: at 1 µM
# [14] = biological target: T2, MAP kinase-activated protein kinase 5 (Homo sapiens) (UniProt Q8IW41); details: at 0.1 µM
# T2 sequence (whole entry): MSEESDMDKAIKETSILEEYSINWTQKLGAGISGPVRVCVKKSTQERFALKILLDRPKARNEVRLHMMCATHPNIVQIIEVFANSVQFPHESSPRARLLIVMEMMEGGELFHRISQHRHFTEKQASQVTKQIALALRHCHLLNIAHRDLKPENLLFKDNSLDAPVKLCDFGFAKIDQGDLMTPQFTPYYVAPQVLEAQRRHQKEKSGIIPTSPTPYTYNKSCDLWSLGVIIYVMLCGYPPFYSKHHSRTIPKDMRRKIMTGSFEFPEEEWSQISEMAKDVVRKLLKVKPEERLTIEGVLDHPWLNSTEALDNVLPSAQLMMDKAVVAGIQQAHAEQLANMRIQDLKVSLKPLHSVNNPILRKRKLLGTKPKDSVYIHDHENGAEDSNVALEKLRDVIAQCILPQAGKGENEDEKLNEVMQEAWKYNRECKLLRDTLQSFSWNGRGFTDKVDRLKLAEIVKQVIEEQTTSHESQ
# [15] = biological target: T2, MAP kinase-activated protein kinase 5 (Homo sapiens); details: at 1 µM
# [16] = biological target: Serine/threonine-protein kinase SIK1 (Homo sapiens) (UniProt P57059); details: at 0.1 µM
# Serine/threonine-protein kinase SIK1 (Homo sapiens), sequence (P57059 whole entry): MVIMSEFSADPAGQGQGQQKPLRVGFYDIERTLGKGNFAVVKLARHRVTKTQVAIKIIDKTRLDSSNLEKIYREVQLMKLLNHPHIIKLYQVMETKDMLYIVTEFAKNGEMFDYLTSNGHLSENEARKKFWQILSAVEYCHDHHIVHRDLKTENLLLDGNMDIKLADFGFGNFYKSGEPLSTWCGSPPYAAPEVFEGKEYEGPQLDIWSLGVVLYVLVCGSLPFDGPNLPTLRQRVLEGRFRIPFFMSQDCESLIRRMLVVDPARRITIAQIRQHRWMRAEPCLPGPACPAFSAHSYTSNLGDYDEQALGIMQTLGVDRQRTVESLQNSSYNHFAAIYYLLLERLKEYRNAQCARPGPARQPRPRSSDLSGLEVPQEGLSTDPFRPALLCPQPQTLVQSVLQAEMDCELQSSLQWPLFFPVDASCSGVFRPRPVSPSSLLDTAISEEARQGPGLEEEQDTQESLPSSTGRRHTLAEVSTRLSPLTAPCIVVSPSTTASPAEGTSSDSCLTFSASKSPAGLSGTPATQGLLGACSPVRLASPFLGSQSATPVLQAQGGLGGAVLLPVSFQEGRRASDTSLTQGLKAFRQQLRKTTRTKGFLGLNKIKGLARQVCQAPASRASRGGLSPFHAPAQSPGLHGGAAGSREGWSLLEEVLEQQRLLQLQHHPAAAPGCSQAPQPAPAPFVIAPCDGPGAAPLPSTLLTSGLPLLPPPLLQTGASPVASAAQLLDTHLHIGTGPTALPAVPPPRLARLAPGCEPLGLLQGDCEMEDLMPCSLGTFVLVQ
# [17] = biological target: Serine/threonine-protein kinase SIK1 (Homo sapiens) (UniProt P57059); details: at 1 µM
# [18] = biological target: Serine/threonine-protein kinase SIK2 (Homo sapiens) (UniProt Q9H0K1); details: at 0.1 µM
# Serine/threonine-protein kinase SIK2 (Homo sapiens), sequence (Q9H0K1 whole entry, looked up): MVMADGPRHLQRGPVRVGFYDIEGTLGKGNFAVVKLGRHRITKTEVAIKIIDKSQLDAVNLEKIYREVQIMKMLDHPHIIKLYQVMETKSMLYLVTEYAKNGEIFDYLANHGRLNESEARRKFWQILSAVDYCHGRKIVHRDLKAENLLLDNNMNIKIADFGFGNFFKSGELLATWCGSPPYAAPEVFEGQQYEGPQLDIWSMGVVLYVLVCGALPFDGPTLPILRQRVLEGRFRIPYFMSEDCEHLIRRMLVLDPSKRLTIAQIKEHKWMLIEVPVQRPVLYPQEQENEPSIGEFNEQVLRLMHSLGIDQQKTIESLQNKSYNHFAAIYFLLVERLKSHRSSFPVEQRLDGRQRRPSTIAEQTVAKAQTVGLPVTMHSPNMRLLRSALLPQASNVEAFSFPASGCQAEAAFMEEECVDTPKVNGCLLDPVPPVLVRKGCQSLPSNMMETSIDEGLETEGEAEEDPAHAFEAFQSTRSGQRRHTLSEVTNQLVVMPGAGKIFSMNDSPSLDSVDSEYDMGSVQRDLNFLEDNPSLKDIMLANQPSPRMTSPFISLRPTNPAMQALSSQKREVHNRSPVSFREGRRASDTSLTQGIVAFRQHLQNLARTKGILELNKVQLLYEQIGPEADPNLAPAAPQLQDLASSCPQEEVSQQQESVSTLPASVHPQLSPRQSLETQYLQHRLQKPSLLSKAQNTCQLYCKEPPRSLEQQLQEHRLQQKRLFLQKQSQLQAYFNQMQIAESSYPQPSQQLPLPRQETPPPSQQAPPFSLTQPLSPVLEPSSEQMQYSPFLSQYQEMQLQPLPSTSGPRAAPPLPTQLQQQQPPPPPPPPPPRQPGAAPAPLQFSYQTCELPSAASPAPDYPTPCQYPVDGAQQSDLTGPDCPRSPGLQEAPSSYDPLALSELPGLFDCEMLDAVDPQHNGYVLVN
# [19] = biological target: Serine/threonine-protein kinase SIK2 (Homo sapiens) (UniProt Q9H0K1); details: at 1 µM
# [20] = biological target: T3, Serine/threonine-protein kinase TBK1 (Homo sapiens) (UniProt Q9UHD2); details: at 0.1 µM;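 also: values are the mean TBK1 inhibition, taken from the GSK PKIS screening data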
# T3 sequence (whole entry): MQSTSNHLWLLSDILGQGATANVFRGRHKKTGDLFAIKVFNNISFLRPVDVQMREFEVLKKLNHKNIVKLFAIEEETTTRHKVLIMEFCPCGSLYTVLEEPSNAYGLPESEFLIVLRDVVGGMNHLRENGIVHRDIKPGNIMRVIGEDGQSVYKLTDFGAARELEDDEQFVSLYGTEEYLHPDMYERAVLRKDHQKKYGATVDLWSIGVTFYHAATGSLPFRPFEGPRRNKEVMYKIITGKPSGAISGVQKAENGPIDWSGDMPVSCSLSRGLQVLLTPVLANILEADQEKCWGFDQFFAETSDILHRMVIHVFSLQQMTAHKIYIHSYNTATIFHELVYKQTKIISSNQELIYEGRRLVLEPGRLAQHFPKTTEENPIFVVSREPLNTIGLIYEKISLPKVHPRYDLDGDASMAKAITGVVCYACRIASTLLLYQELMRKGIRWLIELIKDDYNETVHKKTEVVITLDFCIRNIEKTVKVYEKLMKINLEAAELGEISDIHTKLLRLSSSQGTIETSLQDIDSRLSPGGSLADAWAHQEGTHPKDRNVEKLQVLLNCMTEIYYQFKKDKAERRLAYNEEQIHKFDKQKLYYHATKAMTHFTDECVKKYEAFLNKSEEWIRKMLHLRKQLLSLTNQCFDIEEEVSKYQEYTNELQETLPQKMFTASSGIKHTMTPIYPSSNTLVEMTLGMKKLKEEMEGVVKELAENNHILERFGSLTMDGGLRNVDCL
# PAS domain-containing serine/threonine-protein kinase (Homo sapiens), sequence (Q96RG2 whole entry, the tested form may be a part, canonical isoform): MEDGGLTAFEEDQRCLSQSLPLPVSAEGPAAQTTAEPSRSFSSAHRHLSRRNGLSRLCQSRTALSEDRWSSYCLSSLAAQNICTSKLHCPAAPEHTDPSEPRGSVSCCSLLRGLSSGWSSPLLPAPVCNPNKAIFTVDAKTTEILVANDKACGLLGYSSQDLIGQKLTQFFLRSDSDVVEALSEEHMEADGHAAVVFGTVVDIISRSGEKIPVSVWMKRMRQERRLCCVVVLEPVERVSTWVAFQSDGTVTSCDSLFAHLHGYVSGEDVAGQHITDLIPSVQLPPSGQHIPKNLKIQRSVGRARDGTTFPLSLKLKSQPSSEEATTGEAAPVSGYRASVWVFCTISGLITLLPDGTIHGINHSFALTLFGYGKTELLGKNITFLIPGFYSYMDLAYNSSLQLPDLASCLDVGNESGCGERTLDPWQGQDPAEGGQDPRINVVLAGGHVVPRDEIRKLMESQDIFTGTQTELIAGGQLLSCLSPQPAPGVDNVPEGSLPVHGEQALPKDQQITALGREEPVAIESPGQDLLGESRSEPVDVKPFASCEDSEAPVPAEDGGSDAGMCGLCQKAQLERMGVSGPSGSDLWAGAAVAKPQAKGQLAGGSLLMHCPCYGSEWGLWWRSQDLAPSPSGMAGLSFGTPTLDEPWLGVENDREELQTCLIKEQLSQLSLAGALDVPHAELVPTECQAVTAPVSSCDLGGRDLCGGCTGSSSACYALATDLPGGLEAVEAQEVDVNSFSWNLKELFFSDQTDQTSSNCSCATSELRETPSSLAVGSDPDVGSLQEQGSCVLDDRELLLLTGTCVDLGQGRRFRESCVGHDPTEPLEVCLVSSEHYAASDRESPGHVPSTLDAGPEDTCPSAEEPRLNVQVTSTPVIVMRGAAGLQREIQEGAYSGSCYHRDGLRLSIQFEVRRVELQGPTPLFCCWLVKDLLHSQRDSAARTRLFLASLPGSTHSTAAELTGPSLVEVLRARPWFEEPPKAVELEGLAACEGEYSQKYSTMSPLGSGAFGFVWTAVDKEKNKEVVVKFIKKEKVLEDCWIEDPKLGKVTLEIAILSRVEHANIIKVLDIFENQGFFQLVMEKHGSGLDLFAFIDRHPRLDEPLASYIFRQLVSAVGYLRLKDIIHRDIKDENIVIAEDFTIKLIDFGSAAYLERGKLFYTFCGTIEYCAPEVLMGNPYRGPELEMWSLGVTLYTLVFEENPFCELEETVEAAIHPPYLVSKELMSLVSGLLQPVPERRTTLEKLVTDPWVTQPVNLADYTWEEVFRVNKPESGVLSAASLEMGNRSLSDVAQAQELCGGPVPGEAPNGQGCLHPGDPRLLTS
# Serine/threonine-protein kinase MARK2 (Homo sapiens), sequence (Q7KZI7 whole entry, the tested form may be a part): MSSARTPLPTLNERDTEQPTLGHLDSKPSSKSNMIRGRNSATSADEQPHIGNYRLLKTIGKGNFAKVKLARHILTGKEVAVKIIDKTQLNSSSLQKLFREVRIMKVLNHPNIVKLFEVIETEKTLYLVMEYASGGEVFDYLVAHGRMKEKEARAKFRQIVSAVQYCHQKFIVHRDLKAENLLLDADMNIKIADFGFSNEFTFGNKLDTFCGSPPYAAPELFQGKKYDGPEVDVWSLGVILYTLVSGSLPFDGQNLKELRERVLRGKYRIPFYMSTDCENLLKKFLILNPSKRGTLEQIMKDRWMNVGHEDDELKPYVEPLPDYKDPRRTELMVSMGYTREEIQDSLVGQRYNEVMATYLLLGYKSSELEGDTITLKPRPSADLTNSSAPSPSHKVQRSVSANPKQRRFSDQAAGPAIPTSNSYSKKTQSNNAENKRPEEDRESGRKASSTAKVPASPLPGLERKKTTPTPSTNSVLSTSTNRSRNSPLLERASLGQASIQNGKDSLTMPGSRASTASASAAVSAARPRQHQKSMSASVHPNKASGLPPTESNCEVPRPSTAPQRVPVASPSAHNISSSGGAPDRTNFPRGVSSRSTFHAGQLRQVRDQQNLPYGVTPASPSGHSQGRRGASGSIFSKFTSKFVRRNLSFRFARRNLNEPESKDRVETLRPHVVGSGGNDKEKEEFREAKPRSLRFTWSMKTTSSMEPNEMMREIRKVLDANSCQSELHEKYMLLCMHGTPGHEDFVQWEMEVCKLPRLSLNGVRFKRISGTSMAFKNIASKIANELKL
SMILES,inhibition [1] [%],inhibition [2] [%],inhibition [3] [%],inhibition [4] [%],inhibition [5] [%],inhibition [6] [%],inhibition [7] [%],inhibition [8] [%],inhibition [9] [%],inhibition [10] [%],inhibition [11] [%],inhibition [12] [%],inhibition [13] [%],inhibition [14] [%],inhibition [15] [%],inhibition [16] [%],inhibition [17] [%],inhibition [18] [%],inhibition [19] [%],inhibition [20] [%]
COc1cc2ncn(-c3cc(OCc4ccccc4S(C)(=O)=O)c(C#N)s3)c2cc1OC,70.7,0.91,0.31,45.2,76.5,4.94,10.9,0.71,0.97,0.9,1.39,-0.4,-0.82,0.7,-0.19,16.1,61,21.9,69.4,64.9
CC(C)c1ccc(Nc2nccc(-c3cnn4ncccc34)n2)cc1,1.01,-0.78,-0.93,2.33,7.97,4.16,3.83,-0.71,2.45,-0.13,1.73,0.51,6.16,0.53,1.09,4.79,8.55,2.73,11.3,1.14
CS(=O)(=O)Nc1cccc(-c2ccc3c(NC(=O)C4CC4)n[nH]c3c2)c1,2.88,0.72,-0.4,3.02,6.04,2.36,-0.09,0.69,0.43,0.5,1.38,-0.62,-2.53,0.1,-1.16,-0.72,5.25,-2.65,9.32,-0.1
C[C@@H](Oc1cc(-n2cnc3ccc(OC[C@@H](O)CO)cc32)sc1C(N)=O)c1ccccc1Cl,4.76,0.26,1.99,0.98,4.08,-2.13,-1.44,2.14,19.1,-0.13,1.97,2.99,22.2,-0.57,-0.59,-2.64,6.54,4.2,10.6,0.21
NC(=O)c1cccc(Nc2nccc(Nc3cccc(F)c3)n2)c1,3.47,1.27,0.17,-0.51,3.35,1.29,0.54,-0.04,-0.4,-0.05,0.31,0.13,2,0.33,-0.56,9.14,37,7.47,25.1,1.55
CCOc1nccc2c1nc(-c1nonc1N)n2CC,1.46,1.66,5.36,3.39,5.97,4.34,9.55,0.76,2.04,0.25,1.49,3.33,5.37,2.15,3.99,4.04,5.99,4.45,9.31,1.76
